Assay outcomes (PubChem BioAssay)
SENP8 block-1: blocks human SENP8 cleavage of Nedd8 substrate. Q96LD8. recombinant SENP8, Nedd8 substrate fluorescence. inhibition, % at 20 µM. 360,000 tested, 0.64% active. AID 602440; in the data active = inhibition mostly above about 40%, no sharp cut-off; inactive = mostly below about 27%
SENP7 inh: SENP7 protease inhibition; inhibition, % at 5 µM; 330,000 tested, 1.5% active; AID 434973; Q9BQF6; recombinant SENP7, Z-RLRGG-aminoluciferin luminescence, 40 min;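 active = inhibition above about 50% at the single test dose, limit read from the data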;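 note: plate controls were DMSO with enzyme for no effect and no enzyme buffer wells for full effect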
SENP8 block-2: blocks the human protease SENP8; Q96LD8; purified SENP8, Z-RLRGG-aminoluciferin cleavage, luminescence; inhibition, % at 10 µM; 330,000 tested, 1.2% active; AID 2540; in the data active = inhibition above about 50%
TRAIL sens C8: caspase-8 TRAIL sensitization. 360,000 tested, 1% active. inhibition (viability loss, TRAIL sensitization), % at 10 µM. NB7+C8 cells + TRAIL, ATPlite viability luminescence;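 active = compounds causing at least 50% loss of cell viability in the single-dose screen, relative to plate controls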
SENP6 block: blocks the human protease SENP6 | AID 2599 | inhibition, % at 10 µM | Recombinant SENP6 catalytic domain, aminoluciferin luminescence | 330,000 tested, 1.8% active | Q9GZR1;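 active = inhibition above about 50% at the single tested dose, limit read from the data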;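 note: plate controls were DMSO wells with enzyme for no effect and DMSO wells lacking enzyme for full effect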
Target sequence (Q9GZR1 628-1112 limits assumed): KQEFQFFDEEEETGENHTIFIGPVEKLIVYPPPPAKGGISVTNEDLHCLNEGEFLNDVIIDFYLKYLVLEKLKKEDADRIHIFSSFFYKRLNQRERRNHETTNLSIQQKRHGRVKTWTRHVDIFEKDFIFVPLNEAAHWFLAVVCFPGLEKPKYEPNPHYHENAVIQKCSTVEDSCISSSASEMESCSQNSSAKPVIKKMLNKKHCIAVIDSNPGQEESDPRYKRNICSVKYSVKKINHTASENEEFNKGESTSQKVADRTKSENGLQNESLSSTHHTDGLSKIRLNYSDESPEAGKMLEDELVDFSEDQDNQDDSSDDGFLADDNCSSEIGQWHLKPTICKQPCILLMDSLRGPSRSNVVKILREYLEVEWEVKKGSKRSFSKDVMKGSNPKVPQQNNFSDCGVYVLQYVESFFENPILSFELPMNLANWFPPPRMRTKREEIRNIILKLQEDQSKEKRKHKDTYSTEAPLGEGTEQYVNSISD
PPC-1+TRAIL kill: compounds killing PPC-1 cancer cells with TRAIL present (potentiator screen, no TRAIL-free arm) | cell killing (% activity), % at 4 µM or 5 µM | 220,000 tested, 0.41% active | PPC-1 cells + TRAIL, ATPLite viability luminescence | AID 1443;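 active = cell killing above 50% in the first pass at 4 µM, then a duplicate retest at 5 µM averaging 50% or more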;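 note: plate controls were cells with TRAIL plus DMSO for no effect and medium-only wells lacking cells for full effect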
SENP8 confirm: confirmation of human SENP8 protease inhibitors. shares compounds with SENP7 inh. Recombinant SENP8, Z-RLRGG-aminoluciferin luminescence, 60 min. AID 488912. inhibition, % at 12.5 µM. 6,200 tested, 40% active;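 active = mean inhibition across replicates above about 50%, limit read from the data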
SENP6 conf: confirmation of human SENP6 protease inhibitors; shares compounds with SENP7 inh; recombinant SENP6, Z-RLRGG-aminoluciferin luminescence; inhibition, % at 12.5 µM; 6,200 tested, 58% active; AID 488915
SENP7 conf: confirmation of human SENP7 protease inhibitors; recombinant SENP7, Z-RLRGG-aminoluciferin luminescence, 40 min; 6,200 tested, 69% active; inhibition, % at 12.5 µM; AID 488917; shares compounds with SENP7 inh
Casp3 select: caspase-3 inhibition (SENP selectivity assay); shares compounds with SENP7 inh; purified caspase-3, Z-DEVD-aminoluciferin luminescence, 60 min; inhibition, % at 12.5 µM; 6,200 tested, 60% active;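 active = mean inhibition above about 50%, limit read from the data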;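 note: plate controls were enzyme with DMSO for no effect and wells without caspase-3 for full effect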
Luc interf: counter-screen for SENP inhibitors: luminescence interference. 6,200 tested, 39% active. shares compounds with SENP7 inh. Pre-incubated SENP8/Z-RLRGG-aminoluciferin, luciferase luminescence interference. inhibition, % at 12.5 µM;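 active = mean inhibition above about 50% when retested at one dose, limit read from the data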;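 note: plate controls were DMSO wells with completed reaction for no effect and substrate without enzyme for full effect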
An asterisk follows results filed as active; nt = no result given. Only some compounds are listed: those with a hit (about 3% of all), similar ones and a draw of the others.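 Rule for the calls, unless noted: active = mean inhibition above about 50% in the one-dose retest (limit read from the data); inactive = the rest.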

SMILES	SENP8 block-1	SENP7 inh	SENP8 block-2	TRAIL sens C8	SENP6 block	PPC-1+TRAIL kill	SENP8 confirm	SENP6 conf	SENP7 conf	Casp3 select	Luc interf
O=C(Nc1ccccc1)Nc1cccc2cccnc12	8	74*	60*	24	42	20	80*	80*	94*	59*	77*
Cn1nc([N+](=O)[O-])nc1N1CCOCC1	-1	10	61*	-10	5	-1	-13	5	-3	-4	-3
CCOC(=O)c1ccc(Nc2cnc3ccccc3n2)cc1	-332	56*	-14	-17	18	24	7	20	63*	11	8
Cc1cn([C@H]2C[C@H](O)[C@@H](CNS(=O)(=O)N3CCCC3)O2)c(=O)[nH]c1=O	13	nt	nt	-7	nt	nt	nt	nt	nt	nt	nt
CCCCN(C=O)c1c(CC)nc2ccc(C(=O)NCCc3ccccn3)cn12	-61	nt	nt	-2	nt	nt	nt	nt	nt	nt	nt
COCCNC(=S)Nc1ccc2[nH]c(=O)[nH]c2c1	6	5	1	7	1	5	nt	nt	nt	nt	nt
O=C(CN1C(=O)c2ccccc2S1(=O)=O)c1ccc(Cl)cc1Cl	-2	8	72*	67*	67*	nt	73*	77*	84*	50*	9
COc1ccc(-n2sc3ccc(F)cc3c2=O)cc1	21	79*	91*	-5	91*	nt	96*	95*	102*	96*	92*
Cc1ccc(-c2noc(-c3c(C)noc3C)n2)cc1	18	32	1	-8	1	6	nt	nt	nt	nt	nt
CC(C)(C)OC(=O)C[C@@H]1C/C=C\C[C@@H](CC(=O)N[C@@H](CO)Cc2ccccc2)C(=O)N2CCC[C@@H]2COC1=O	20	6	4	0	-11	nt	nt	nt	nt	nt	nt
Cc1nc(Cl)cc(N/N=C/c2ccc(O)cc2O)n1	-9	95*	93*	6	97*	nt	92*	92*	100*	92*	92*
Cc1cccc(C)c1C(O)c1ncc(-c2ccccc2Cl)[nH]1 (stereo not given)	6	nt	nt	-16	nt	nt	nt	nt	nt	nt	nt
Cc1ccc(C(=O)O/N=C(\N)c2ccccn2)cc1	9	101*	98*	95*	99*	nt	99*	99*	102*	98*	88*
CC(C)(C)c1ccc(C(=O)O/N=C(\N)c2ccccn2)cc1	14	98*	94*	98*	97*	nt	86*	98*	102*	95*	76*
O=C(Nc1ccccc1C(=O)NCc1ccco1)Nc1cccc2ccccc12	-239	-1	-6	1	-22	5	nt	nt	nt	nt	nt
Cc1occc1C(=O)N/N=C/c1ccccc1[N+](=O)[O-]	8	73*	37	11	56*	-1	47	47	85*	84*	32
O=C(CNc1ccc(Br)cc1)c1ccccc1	19	32	48	-3	71*	15	9	14	21	21	12
O=C(Nc1ccccn1)c1ccc(Br)s1	8	65*	38	15	67*	nt	66*	63*	88*	76*	67*
Cc1nn(C)c(C(=O)Nc2ccc3c(c2)OCO3)c1[N+](=O)[O-]	12	-6	3	-5	0	nt	nt	nt	nt	nt	nt
O=[N+]([O-])c1cccc(S(=O)(=O)NCc2ccncc2)c1	5	-7	4	7	-24	nt	nt	nt	nt	nt	nt
COc1cccc(NC(=O)/C=C/c2ccco2)c1	2	92*	84*	6	58*	11	-12	88*	100*	93*	88*
Oc1ccccc1-c1cc(-c2ccccc2)no1	-44	96*	86*	45*	84*	17	87*	88*	101*	84*	64*
O=C(O)c1ccccc1OCc1nc2ccccc2s1	-2	92*	90*	-4	92*	nt	91*	93*	100*	85*	79*
COCCNC(=O)C1CCCN(C(=O)c2sc(-c3ccccc3)nc2C)CC1 (stereo not given)	9	nt	nt	-20	nt	nt	nt	nt	nt	nt	nt
Cc1cc(Br)cc(C=Nc2ccc(N3CCOCC3)cc2)c1O	37	73*	-6	-5	29	nt	12	12	-1	29	3
SMILES	SENP8 block-1	SENP7 inh	SENP8 block-2	TRAIL sens C8	SENP6 block	PPC-1+TRAIL kill	SENP8 confirm	SENP6 conf	SENP7 conf	Casp3 select	Luc interf
O=C(CN1CCN(Cc2ccccc2)CC1)N/N=C/c1ccc(Br)s1	21	-9	-8	-3	-12	11	nt	nt	nt	nt	nt
Oc1cccc(Nc2ncnc3ccccc23)c1	-5	11	-1	5	3	-17	nt	nt	nt	nt	nt
CC(=O)Nc1nnc(SCC(=O)N2CCCc3ccccc32)s1	11	8	6	14	-6	6	nt	nt	nt	nt	nt
Clc1cccc(-c2nc(-c3ccc(-c4nn[nH]n4)cc3)no2)c1	14	79*	95*	1	99*	nt	97*	97*	100*	83*	89*
CCOc1ccc(N(CC(=O)NCc2ccc(F)cc2)C(=O)c2ccco2)cc1	15	-9	-2	2	-11	nt	nt	nt	nt	nt	nt
Cc1ccc(NC(=O)Cc2noc3ccccc23)cc1	3	44	24	4	51*	-6	47	47	74*	61*	17
O=c1oc(CCCO)cc2ccc(/C=C/c3cccc([N+](=O)[O-])c3)cc12	-24	61*	2	7	21	nt	8	17	30	30	4
O/N=C/c1ccccc1OCc1ccccc1Cl	16	2	-3	16	-7	17	nt	nt	nt	nt	nt
Clc1ccc(CSc2nnc(-c3ccc4c(c3)OCO4)o2)cc1	10	-13	-13	14	-6	19	nt	nt	nt	nt	nt
Cc1ccn2cc(-c3ccc(NS(=O)(=O)c4ccccc4)cc3)nc2c1	-48	-2	-10	-30	-10	9	nt	nt	nt	nt	nt
C/C(=N\OC(=O)c1ccc(Cl)cc1)c1nccs1	8	88*	28	-12	72*	-9	28	28	65*	41	32
CC1=NN(C(N)=S)C(=O)C1N=Nc1ccc(C)cc1C (stereo not given)	nt	68*	81*	nt	92*	-7	41	58*	70*	68*	29
CCOC(=O)c1[nH]c2ccc(C)cc2c1N	-310	-2	24	-2	50*	21	54*	54*	88*	82*	72*
